A selection: hits, their analogues and other compounds. The true share with any hit is near 3.7%.
HTT-AS act: HTT-AS promoter activation | 0.24% of 48,000 active | AID 1508624 | HEK293 HTT-AS promoter firefly luciferase reporter, 24 h; response scale: percent change from vehicle, -100% = no light | Potency, µM (top dose mostly 57.5 µM), actives largely listed as activators; note: nearly all actives have a fitted effect of over 55% in size
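Quantitative HTS used concentration series of up to 57.5 uM final on HEK293 luciferase reporter cells, 24 h at 37 degrees C. Readout was Dual-Glo firefly luminescence.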
GALC G270D up: galactocerebrosidase G270D activity enhancement, cell-based. P54803. 145M-Twi-hGALC-G270D cells (Twitcher mouse brain line with human GALC G270D), HMU-beta-Gal fluorescence, 48 h. Potency, µM (series often up to 57.5 µM), most hits filed as activators. 0.1% of 45,000 active. AID 1159614; note: nearly all actives have a fitted effect of over 65% in size
Target sequence (P54803 whole entry G286D): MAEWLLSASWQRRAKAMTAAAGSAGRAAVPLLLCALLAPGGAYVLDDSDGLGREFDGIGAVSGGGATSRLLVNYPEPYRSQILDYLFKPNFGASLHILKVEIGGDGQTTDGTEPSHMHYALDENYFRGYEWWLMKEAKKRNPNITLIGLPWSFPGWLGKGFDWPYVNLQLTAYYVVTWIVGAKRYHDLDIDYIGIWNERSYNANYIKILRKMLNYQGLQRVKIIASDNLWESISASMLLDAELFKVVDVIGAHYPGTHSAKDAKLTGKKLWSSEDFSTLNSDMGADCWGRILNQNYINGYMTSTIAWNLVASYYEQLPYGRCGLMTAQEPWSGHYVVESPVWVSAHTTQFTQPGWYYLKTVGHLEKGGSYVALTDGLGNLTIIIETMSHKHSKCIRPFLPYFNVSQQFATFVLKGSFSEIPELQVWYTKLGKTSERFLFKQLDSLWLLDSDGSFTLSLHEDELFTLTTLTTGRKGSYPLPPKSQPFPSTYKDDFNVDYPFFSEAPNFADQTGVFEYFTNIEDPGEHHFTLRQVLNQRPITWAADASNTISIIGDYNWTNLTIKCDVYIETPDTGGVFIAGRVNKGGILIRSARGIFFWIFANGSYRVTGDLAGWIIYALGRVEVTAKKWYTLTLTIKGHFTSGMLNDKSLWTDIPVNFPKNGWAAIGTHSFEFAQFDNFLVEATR
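Mutant human GALC (G270D), stably expressed in a Twitcher mouse brain cell line lacking endogenous GALC, is measured in live-treated cells via 6-hexadecanoylamino-4-methylumbelliferyl-β-galactoside hydrolysis (0.1 mM final, pH 5.2) with fluorescent detection.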
HTT prom inh: inhibitors of huntingtin promoter activity | HEK293 HTT promoter firefly luciferase reporter, 24 h | Potency, µM (series often up to 57.5 µM), most hits filed as inhibitors | 0.93% of 48,000 active | AID 1508623; note: nearly all actives have a fitted effect of over 50% in size
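Luminescence was read after Dual-Glo reagent and a 10 min room-temperature incubation. Values were normalized to vehicle (0% activity) and zero RLU (-100% activity). Reporter HEK293 cells had been exposed to compounds (up to 57.5 uM final) for 24 h.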
FH mod: Identification of activators of human fumarate hydratase by quantitative high-throughput screening; Fumarate hydratase, mitochondrial (Homo sapiens), P07954; FH coupled MDH/diaphorase resazurin fluorescence, 15 min; Potency, µM (highest dose often 79.9 µM), actives largely listed as inhibitors; 0.22% of 54,000 active; note: the screen sought activators but most active calls are inhibition curves; nearly all actives have a fitted effect of over 45% in size
B2AR arrestin ag: agonists recruiting beta-arrestin to human beta2-adrenergic receptor; Potency, µM (titrated, usually from 46.1 µM), usual class: activators; HTLA Tango cells, beta-arrestin recruitment, luciferase luminescence, 18 h; 44,000 tested, under 10 active
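Tango cells (recombinant beta2-AR, beta-arrestin, tTA-driven luciferase), 1500/well in DMEM 1% FBS, treated 18 h at 37 °C with compounds up to 46 µM; luciferin mix added, luminescence read after 15 min; %activity curves fitted and curve-classed.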
GPR32 ag: agonists of human resolvin D1 receptor DRV1 (GPR32); O75388; CHO-K1 GPR32 beta-arrestin PathHunter luminescence, 90 min; zero percent set by DMSO-only wells; activation, % at 76.9 µM; 2.5% of 48,000 active;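 active = activation of at least 60% and not above a set upper limit, about 1 call in 100 departs from these limits; inconclusive = activation of 40% to 60%, or above that upper limit; inactive = activation under 40%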
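Beta-arrestin recruitment read-out: luminescence from complemented beta-Gal in CHO-K1 GPR32 PathHunter cells, measured 1 h after detection reagent at ambient temperature following 90 min compound exposure at 37 °C; DMSO served as basal (EC0) control.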
Large screens that a line does not name were inactive. Unless noted, calls come from the whole dose curve; as a rule, active = well fitted curve in the direction sought with a large enough effect; inconclusive = small, poorly fitted or top-dose-only effect, or another doubt; inactive = no such curve, though single readings can be large; an effect the other way counts as inactive or inconclusive.

Cc1ccc(C)c(NC(=O)c2ccc3c(c2)CCCN3S(C)(=O)=O)c1	HTT-AS act 7.9µM
O=C1NC(=O)/C(=C/c2ccc3nccnc3c2)S1	none (no result: HTT-AS act, GALC G270D up, HTT prom inh, B2AR arrestin ag)
Clc1cccc(-n2ncc3c(NCCCN4CCOCC4)ncnc32)c1	GPR32 ag 84.6
Cc1cccc(NS(=O)(=O)c2ccc3nc(-c4ccccc4)[nH]c3c2)c1C	GPR32 ag 86.5
O=C(CC1(O)C(=O)N(CCc2ccccc2)c2ccc(Br)cc21)c1ccccc1 (stereo unspecified)	HTT prom inh inconclusive, GPR32 ag 60.3
O=C(NCCCN1CCN(c2ccccc2)CC1)c1cc2c(s1)-c1ccccc1OC2	HTT prom inh inconclusive
O=C(CSc1cn(CCNC(=O)c2c(F)cccc2F)c2ccccc12)Nc1ccc2c(c1)OCCO2	GPR32 ag 68.5
C=C(C)C1CC2(CO)C(=CC1=O)CCC(O)C2C (stereo unspecified)	none (no result: HTT-AS act, GALC G270D up, HTT prom inh, B2AR arrestin ag, GPR32 ag)
Cc1ccc(-n2ncc3c(NCCO)ncnc32)cc1Cl	HTT-AS act inconclusive
Cc1ccc(CCNC(=O)c2cc3c(s2)-c2ccccc2OC3)cc1	HTT prom inh inconclusive
CC(C)CCNc1ncnc2c1cnn2-c1cccc(Cl)c1	HTT-AS act inconclusive, GPR32 ag 91.6
COc1ccccc1-c1nc(CNC(=O)Nc2ccccc2)c(C)o1	none
O=C(Cc1ccc(F)cc1)NCCc1csc2nc(-c3ccccc3F)nn12	GPR32 ag 62
CN(C)CCNc1ncnc2c1cnn2-c1cccc(Cl)c1	GPR32 ag 87.2
Cc1ccccc1C(=O)OCc1cc(=O)n2c(C)csc2n1	HTT-AS act inconclusive, GPR32 ag 75.1
CC(=O)c1ccc(NC(=O)CCc2c(C)nc3cc(-c4ccc(Cl)cc4)nn3c2C)cc1	HTT prom inh 0.282µM
Cc1cc2n(n1)CCCN2C(=O)Nc1ccc(Cl)cc1	HTT-AS act inconclusive, GPR32 ag 107.8
COc1ccc(CN(C(=O)c2cc3ccccc3oc2=O)C2CCS(=O)(=O)C2)cc1OC (stereo unspecified)	HTT-AS act 11µM
CCc1nc(SCc2cc(=O)c3cc(C)ccc3[nH]2)n[nH]1	none
Cc1ccc(C(=O)CC2(O)C(=O)N(CCc3ccccc3)c3ccc(Cl)cc32)cc1 (stereo unspecified)	HTT prom inh inconclusive, FH mod inconclusive
Cc1noc(C)c1S(=O)(=O)Nc1ccc(C(=O)Nc2ccc(Br)cc2)cc1	HTT prom inh inconclusive, FH mod inconclusive, GPR32 ag 95.4
O=C(C1OC1/C=C/c1ccc2c(c1)OCO2)N1CCCCC1 (stereo unspecified)	none (no result: HTT-AS act, GALC G270D up, HTT prom inh, B2AR arrestin ag, GPR32 ag)
O=C(O)CCc1cccc(O[C@@H]2O[C@H](CO)[C@@H](O)[C@H](O)[C@H]2O)c1O	none (no result: HTT-AS act, GALC G270D up, HTT prom inh, B2AR arrestin ag, GPR32 ag)
O=C1NC(Nc2ccccc2)=N/C1=C\c1ccc2c(c1)OCO2	none (no result: HTT-AS act, GALC G270D up, HTT prom inh, B2AR arrestin ag, GPR32 ag)
COc1cc2[nH]c(=O)n(CCCCCC(=O)N3CCN(c4cccc(C(F)(F)F)c4)CC3)c(=O)c2cc1OC	HTT prom inh inconclusive, FH mod inconclusive, GPR32 ag 63.1
COc1ccc(Nc2c(-c3cccc(O)c3)nc3cnccn23)cc1	none
Cc1cc2n(n1)CCCN2C(=O)Nc1ccc(F)c(Cl)c1	none
COc1cc(C(=O)NC(c2ccc(Cl)cc2)c2cc(Cl)c3cccnc3c2O)cc(OC)c1OC (stereo unspecified)	HTT prom inh 5.01µM
CCCCCn1c(=O)[nH]c2cc(C(=O)N3CCN(c4ccccc4)CC3)ccc2c1=O	none
CC(C)c1ccc(NC(=O)c2ccc3c(c2)CCCN3S(C)(=O)=O)cc1	HTT prom inh 10µM
O=c1cc(CSc2n[nH]c(-c3ccccc3)n2)[nH]c2ccccc12	HTT prom inh inconclusive, GPR32 ag 93.0
